Sampled rows, rich in hits. Any-hit rate of the full collection: about 3.3%.
14-3-3 Bad inh: disrupts binding of bovine 14-3-3 zeta to phospho-Bad peptide; TR-FRET 14-3-3zeta/Dy647-pBad peptide displacement, 1 h; hit rate 0.71% among 220,000; inhibition, % at 21.7 µM; P63103;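 active means inhibition above about 70%, limit read from the data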;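 further: 0% = full 14-3-3 plus peptide FRET controls and 100% = background without 14-3-3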
Target sequence (P63103 whole entry, looked up): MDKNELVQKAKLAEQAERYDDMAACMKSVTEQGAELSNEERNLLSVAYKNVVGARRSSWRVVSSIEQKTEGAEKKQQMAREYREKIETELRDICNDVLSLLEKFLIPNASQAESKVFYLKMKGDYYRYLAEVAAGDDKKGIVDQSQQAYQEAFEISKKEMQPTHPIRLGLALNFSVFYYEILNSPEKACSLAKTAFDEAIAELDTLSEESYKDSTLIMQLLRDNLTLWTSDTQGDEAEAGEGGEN
p47phox inh: p47phox (human) inhibition. p47phox/p22phox peptide binding, fluorescence polarization, 2 h. inhibition, % at 24.7 µM. hit rate 0.53% among 220,000. P14598;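 further: 0% = p47phox with labelled peptide and 100% = labelled peptide alone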
Mcl1 Bid PPI: Mcl-1/Bid interaction inhibition | hit rate 0.97% among 220,000 | inhibition, % at 21.7 µM | TR-FRET Mcl-1/Bid-Dy647 peptide binding, 1536-well | AID 1021 | Q07820;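 active means compounds that cut the binding signal by more than half at the single screening dose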;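 further: His-tagged Mcl-1 with europium anti-His antibody binding Bid BH3 peptide; 0% = Mcl-1 plus peptide wells and 100% = peptide-only wells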
Target sequence (Q07820 whole entry, looked up): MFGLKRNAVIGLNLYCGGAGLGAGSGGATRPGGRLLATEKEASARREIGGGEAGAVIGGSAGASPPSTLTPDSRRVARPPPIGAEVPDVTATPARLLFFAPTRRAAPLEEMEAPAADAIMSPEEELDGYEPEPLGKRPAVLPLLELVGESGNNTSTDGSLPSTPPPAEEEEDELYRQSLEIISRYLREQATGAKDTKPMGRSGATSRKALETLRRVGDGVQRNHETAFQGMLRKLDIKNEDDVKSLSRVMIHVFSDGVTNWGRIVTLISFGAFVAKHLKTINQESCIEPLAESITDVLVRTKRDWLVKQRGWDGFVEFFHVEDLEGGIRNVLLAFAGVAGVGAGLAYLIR
Mcl1 Noxa PPI: disrupts binding of human Mcl-1 to Noxa peptide. AID 1022. inhibition, % at 21.7 µM. TR-FRET Mcl-1/Noxa peptide binding, 2 h. hit rate 1.5% among 220,000. Q07820;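 active means compounds that cut the protein-peptide binding signal by more than 50% relative to plate controls in a single-dose test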;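 further: His-tagged Mcl-1 with rhodamine Noxa BH3 peptide and terbium anti-His antibody; 0% = Mcl-1 plus Noxa peptide wells and 100% = peptide-only wells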
eIF4E 4G PPI: blocks eIF4E binding to eIF4G | inhibition, % at 21.7 µM | hit rate 0.37% among 220,000 | TR-FRET eIF4E-eIF4GI(517-606) binding, 2 h | AID 782 | P63073+Q04637;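 further: 0% = full FRET control wells and 100% = background wells lacking eIF4GI fragment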
Mcl-1 Bim block: inhibitors of Bim-Mcl-1 interaction, human; Bead-based flow cytometry, Bim peptide-Mcl-1 binding; inhibition, % at 10 µM; hit rate 0.1% among 190,000; in the data active means inhibition above about 40%;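 further: 0% = no compound tracer wells and 100% = peptide blocker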
* hit, by the source's call; x = no result given; [ ] = another dose, or the depositor's remark.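 How the source made its calls, unless noted: active means inhibition above about 30% (limit read from the data); inactive means the rest.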

SMILES	14-3-3 Bad inh	p47phox inh	Mcl1 Bid PPI	Mcl1 Noxa PPI	eIF4E 4G PPI	Mcl-1 Bim block
O=S(=O)(c1cccs1)N1CCN(S(=O)(=O)c2cccs2)CC1	-11	-2	-24	7	-3	0
Fc1cc(F)c2nc(Nc3nc4cc5c(cc4s3)OCO5)sc2c1	95*[fluorescence artefact?]	-49	91*	99*	4	4
NC(=O)CSc1nc2cc3c(cc2c(=O)n1CCCC(=O)NCc1ccc2c(c1)OCO2)OCO3	12	1	-13	17	2	-1
CSc1ccccc1NC(=O)c1cc(-c2cccnc2)nc2ccc(Br)cc12	89*	31*	64*	49	14	0
COc1ccc(C(=O)n2nc(C)c(Br)c2C)cc1	13	-2	16	85*	-4	-4
Nc1nnc(Cc2cccc(Br)c2)s1	2	7	1	16	6	x
COc1cccc2c1C(CO)N1C(C#N)C3CC(C(=O)O)C(C1C2)N3C (centres undefined)	11	-10	-16	8	5	x
Cn1c(C(C)(O)C(O)c2ccccc2)nc2ccccc21 (centres undefined)	-7	-5	-12	12	88*[fluorescence artefact?]	-7
CCN1CCCc2cc(CN(CCN3CCOCC3)C(=S)Nc3ccccc3C)ccc21	-6	-14	-99	72*	0	-1
CCn1c(=N)n(CC(=O)c2cccc([N+](=O)[O-])c2)c2ccccc21	74*[fluorescence artefact?]	1	-50	6	-3	0
COC(=O)c1ccc(COc2ccc(/C=N/O)cc2)o1	-13	9	-18	7	-1	0
COC(=O)N=Nc1c(O)[nH]c2ccc(Br)cc12	-2	-11	-22	-12	-2	x
CCN(CC)S(=O)(=O)c1ccc(C(=O)NNc2nc(-c3ccccc3)c3cc(Br)ccc3n2)cc1	7	-8	-36	-17	0	0
CC1CCCCC12NC(=O)N(CC(=O)Nc1sc3c(c1C(N)=O)CCC3)C2=O (centres undefined)	-5	-62	-61	82*	1	-1
S=C(NCC1CCCO1)N1CCN(Cc2ccccc2)CC1 (centres undefined)	70*	-2	-3	22	4	1
Cc1ccc(N=Nc2ccc(N)cc2C)c(S(N)(=O)=O)c1	3	-1	15	52*	-5	x
CC1=C(C(=O)Nc2ccc(Cl)cc2)C(c2ccncc2)C(C#N)=C(SCC(N)=O)N1 (centres undefined)	5	-8	-14	-9	-4	1
Cc1cc(C)c(C)c(OCCCCn2cnc3ccccc3c2=O)c1	-6	-17	-1	x	-1	0
C/C(=N\NC(=O)c1cnccn1)c1ccc([N+](=O)[O-])cc1	-3	-1	4	3	4	x
O=C(CSc1nnc(Cc2ccccc2)o1)c1cc(F)ccc1F	-1	-8	-37	12	-4	-3
O=CN/C=C/c1cc(O)ccc1O	0	-9	-196	57*	0	x
Cc1sc(NC(=O)c2cc(-c3ccc(Cl)cc3)nc3ccccc23)c(C(N)=O)c1C	79*	-41	77*	77*	-19	1
Cc1ccc2c(n1)sc1c(-c3ccc(Br)cc3)c(C#N)c(N)nc12	61	-36	46	-11	-51	2
CC(=O)Nc1sc(N/N=C\c2ccccc2F)nc1-c1cccs1	5	-10	-9	62*	5	-8
CCn1c(SCC(=O)n2c(C)c(C)c3ccccc32)nnc1-c1ccco1	31	23	54*	-7	-6	-6
SMILES	14-3-3 Bad inh	p47phox inh	Mcl1 Bid PPI	Mcl1 Noxa PPI	eIF4E 4G PPI	Mcl-1 Bim block
CCCCC(=O)Nc1cccc(NC(=O)c2ccc3c(c2)OCO3)c1	-3	6	63*	24	7	-3
C=CCn1c(-c2cc(OC)c(OC)c(OC)c2)n[nH]c1=S	-9	-3	-67	16	44*	1
CN(C)c1ccc(NC(=O)COC(=O)c2cc(Cl)ccc2[N+](=O)[O-])cc1	-12	-10	-46	54*	9	-3
CCN(CC(=O)Nc1ccc2c(c1)OCCO2)S(=O)(=O)c1cccs1	-4	-6	64*	4	-5	-3
COC(=O)c1ccc(Oc2nc(Nc3ccccc3)nc(N(C)C)n2)cc1	-3	-16	-9	15	-3	0
O=S(=O)(c1cccs1)N1CCCc2cccc(O)c21	74*	-6	-63	12	4	-1
Cc1ccc(NC(=O)CN2CCc3ccccc3C2)cc1F	67	4	98*	27	7	x
Oc1ccc(/C=N/Nc2cc(N3CCCC3)nc(N3CCCC3)n2)cc1O	-19	-3	-69	65*	18	15
CCc1sc(C(=O)Nc2ccccc2N2CCOCC2)cc1C	-4	-11	-13	-1	-3	-25
CC(=O)Nc1ccc(C(=O)/C=C/c2ccco2)cc1	5	-17	-8	61*	7	-5
COc1cccc(N=Nc2c(N)[nH]n3c(=O)cc(-c4ccccc4)nc23)c1	23	17	56*	29	-21	3
Nc1ccccc1Nc1cc(-c2ccccc2)nn1-c1cccc(Cl)c1	-7	-7	-60	12	3	-5
COc1ccccc1N(C(=O)c1ccncc1)c1nc(-c2ccc([N+](=O)[O-])cc2)cs1	3	-13	-17	-38	-3	0
Cc1cc(N)ccc1N1CCCC1	97*[fluorescence artefact?]	97*	-24	83*	45*[fluorescence artefact?]	32
Cc1nnc(SCC(=O)Nc2nc(-c3ccccc3)cs2)n1N	1	-75	-20	5	-8	-1
O=C(CC1S/C(=N/N=C/c2c[nH]c3ccc(OCc4ccccc4)cc23)NC1=O)Nc1ccccc1 (centres undefined)	6	11	58*	67*	1	-5
COc1cc(-c2nc(-c3ccccc3)c(-c3cccs3)[nH]2)cc(OC)c1OC	4	-34	-15	-8	-21	5
COc1ccc(CCNC(=O)Cn2cnc3c(cnn3-c3ccccc3Cl)c2=O)cc1OC	1	0	-2	0	31*[fluorescence artefact?]	0
CCn1c(SCCN2CCCCC2)nnc1-c1ccc(S(=O)(=O)N2CCOCC2)cc1	75*	-5	26	27	-15	-3
COc1ccc(CCNC(=O)COC(=O)Cc2ccc(OC)cc2)cc1	-3	0	7	-8	1	-6

Screening data from PubChem.
